# Measurements published in PubChem BioAssay AID686979 (National Center for Advancing Translational Sciences (NCATS), 2013).
# The whole screen tested about 420,000 compounds, of which about 50,000 (12%) were called active. Another 26% or so got no clear call; they are omitted. This is one part of a sample in which actives are shown more often than they occur. Values without a mark were called inactive. Calls follow the shape of the dose curve; as a rule, active = well fitted inhibition curve with a large enough effect; inconclusive = small, poorly fitted or top-dose-only effect; inactive = flat fitted curve, though single readings scatter.
# Test: qHTS for Inhibitors of human tyrosyl-DNA phosphodiesterase 1 (TDP1): qHTS in cells in presence of CPT; also: nearly all actives have a fitted effect of over 55% in size
# Settings: chicken DT40 Tdp1-/-;hTDP1 cells + 20 nM CPT, ATP luminescence, 48 h; series mostly up to 46.2 µM; activity change, negative = growth inhibition: at the top concentration
# Source text: Human tyrosyl-DNA phosphodiesterase 1 (TDP1) is a novel repair gene, and we propose to use it as a new target for anticancer drug development. TDP1 is not an essential protein, but under treatment with topoisomerase I poison (camptothecin: CPT), TDP1 works as a critical factor for cell survival. To directly identify novel TDP1 inhibitors active in a cellular environment, we have knocked-out the Tdp1 gene in chicken DT40 cells (Tdp1-/-) and generated a complemented counterpart cells that contains a stable transfection of the human TDP1 gene (Tdp1-/-;hTDP1 cells). For the primary screen, Tdp1-/-;hTDP1 cells will be exposed to small molecules in the presence or absence of CPT, and their growth kinetics will be evaluated after 48 hours by measuring ATP activity. […] The hit compounds will then be evaluated in the presence or absence of CPT using Tdp1-/- cells. […] In tertiary assays, biochemical gel-based assays will be used to assess whether the hit compounds specifically target TDP1. To this end, we have screened this cell line against the MLSMR in two primary screens. In one screen we add CPT and in the other we screen in the absence of CPT; this AID represents the screen where CPT was present. NIH Chemical Genomics Center [NCGC] NIH Molecular Libraries Probe Centers Network [MLPCN] MLPCN Grant: MH095538 Assay Submitter (PI): Yves Pommier, NCI
# DT40-hTDP1 cells with 20 nM Camptothecin (add 20 microL of 1 mM CPT stock in 1 L of cell culture medium) were dispensed at 400 cells/5microL/well in tissue culture treated 1536-well white wall/solid bottom assay plates (Greiner Bio-One North America, NC, U.S.A.) using a Multidrop Combi 8 channel dispenser (Thermo Fisher, Waltham, MA, USA). 23 nL compounds and controls were transferred using the pin tool (Kalypsys, San Diego, CA, USA) to the assay plates. The assay plates were then incubated at 37 masculineC for a minimum 48 hr. Three microL of Cell Titer Glo solution was added to the plates and incubated at RT in dark for 30 min. Luminescence was read using ViewLux (Perkin Elmer) with 1 sec exposure slow speed, high gain and 2x binning.
# % is scaled to controls: 0 for no effect and ±100 for the full control effect; potency is read from the fitted curve at half-maximal effect.
SMILES,"activity change, negative = growth inhibition [%]",Potency
COc1ccc(S(=O)(=O)n2cnc3ccccc32)c(C)c1,,18.4 µM (active)
CCCCCc1c(-c2ccc(OC)c(OC)c2)ncn1CCc1ccccc1OC,,2.31 µM (active)
O=C(NCCOc1ccccc1)c1ccccc1F,-3.48,
CCOC(=O)c1cc(NC(=O)c2cccnc2)cc(C(=O)OCC)c1,-8.88,
CN(C(=O)CN1C(=O)S/C(=C\c2ccccc2F)C1=O)C1CCS(=O)(=O)C1 (stereo unspecified),-18.2,
CCSc1nsc(NC(=O)Nc2ccccc2OC)n1,-1.09,
CC1=C(C)CC2C(=O)N(c3cccc4ccccc34)C(=O)C2C1 (stereo unspecified),,18.4 µM (active)
Cc1ccccc1C1=NC(C(F)(F)F)(C(F)(F)F)c2c(n(-c3ccc(F)cc3)c(=O)[nH]c2=O)N1,,18.4 µM (active)
COC(=O)C1(C(=O)OC)C/C=C\CN(S(=O)(=O)c2ccccc2[N+](=O)[O-])CCC1,-27.1,
COC(=O)CCNc1ccc2c(c1)OCCO2,-21,
Cc1nn(C(C)CC(=O)O)c(C)c1C (stereo unspecified),0.513,
COc1cc(OC)cc(-c2nc3nc(C)c(CCC(=O)Nc4ccc(C)cc4)c(C)n3n2)c1,-9.57,
Cc1ccc(S(=O)(=O)N(CC(=O)NCc2ccco2)c2ccccc2C)cc1,-7.69,
CCCc1nc2ccccc2n1C(C)C(=O)NC(C)(C)C (stereo unspecified),-17.6,
COc1ccc(CCN(C)C(=O)C2CCCN(Cc3ccc(OC)c(OC)c3)C2)cc1OC (stereo unspecified),34.4,
Cc1ccc(Oc2cc(NC(=O)CCCn3nc(C)c([N+](=O)[O-])c3C)cc([N+](=O)[O-])c2)cc1,,16.4 µM (active)
Cc1cccc(C)c1NC(=O)CNC(=O)C1CCCC1,-0.199,
CCOC(=O)C(C(=O)OCC)C(C#N)c1ccccc1 (stereo unspecified),-4.24,
CCC(=O)Nc1ccc(C(=O)NNC(=O)c2ccc(Cl)cc2)cc1,-2.54,
O=C(O)Cc1ccc(NCc2ccccc2Cl)cc1,-0.43,
CCN(CC)S(=O)(=O)c1ccc(Cl)c(C(=O)NCCN2CCOCC2)c1,10.4,
COC(=O)/C(=C1\Oc2ccc(C(C)(C)C)cc2S1)C(F)(F)F,-18.1,
Cn1cc(CN2CCC(C(O)CCc3ccccc3)CC2)c(-c2ccccc2F)n1 (stereo unspecified),10.5,
COc1cc(/C=C/C(=O)OCC(=O)NCCCc2ccccc2)ccc1O,-9.29,
CCCCC(=O)Nc1nnc(S(=O)(=O)N(C)Cc2ccco2)s1,-2.86,
COc1ccc2oc(N)c(C=O)c(=O)c2c1,0.0059,
